Measurements from PubChem BioAssay AID651965 (National Center for Advancing Translational Sciences (NCATS), 2013).
Out of some 340,000 compounds screened, about 6,400 (1.9%) were called active. Inconclusive results (about 4%) are left out. The call rests on the fitted dose curve; in most records, active means well fitted falling curve with a large enough effect; inconclusive means small, poorly fitted or top-dose-only effect; inactive means no such curve, though single readings can be large or run the other way. The entries come from a sample that favours actives as a whole. Where a call stands in place of a potency, no number is given.

biological target: ATP-dependent Clp protease proteolytic subunit (Bacillus subtilis (strain 168)) (UniProt P80244); test: qHTS Assay for Activators of ClpP; further: the source files actives as falling curves though it sought activators and does not explain the sign; nearly all actives have a fitted effect of over 65% in size; settings: purified B. subtilis ClpP, FRET peptide cleavage, 20 min; series mostly up to 57.5 µM
Sequence (P80244 whole entry, looked up): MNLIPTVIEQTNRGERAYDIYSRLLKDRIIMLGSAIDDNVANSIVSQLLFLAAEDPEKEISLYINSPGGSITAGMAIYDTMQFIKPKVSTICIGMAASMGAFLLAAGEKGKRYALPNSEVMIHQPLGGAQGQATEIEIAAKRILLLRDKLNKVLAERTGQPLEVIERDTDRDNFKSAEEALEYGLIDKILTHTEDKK
Summary of the method: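 Buffer: 100 mM Tris/HCl pH8, 100 mM KCl, 0.05% low protease BSA, 2.5% glycerol, 0.01% Tween-20. ClpP 10 microg/mL final; 20 min RT; delta FRET normalized to ADEP and DMSO controls.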
Potency means the concentration at half of the fitted maximal effect.

Row | Compound | Potency
1 | CC1(C(=O)NCc2ccc3c(c2)OCO3)CCN1C(=O)Cc1cccs1 (stereo not drawn) | inactive
2 | O=C(Cc1ccccc1)Nc1sc2c(c1C(=O)Nc1ccc(Br)cc1)CCC2 | inactive
3 | COC(=O)c1ccc(Sc2ccc(F)cc2)c(N)c1 | 28.2 µM (active)
4 | CN[C@H]1C[C@H]2c3cc(Oc4ccccc4C)ccc3CCN2C(=O)[C@H]1[C@H](C)O | inactive
5 | CCOc1ccc(C2=CC(c3ccccc3)n3ncnc3N2)cc1 (stereo not drawn) | inactive
6 | COc1cc2[nH]c(=O)n(Cc3ccc(C(=O)NCc4ccc(C)cc4)cc3)c(=O)c2cc1OC | 10 µM (active)
7 | CC(c1ccco1)N(C(=O)c1ccc(S(=O)(=O)N2CCCCC2)cc1)c1ccccn1 (stereo not drawn) | inactive
8 | Cc1ccc(-c2nc3ccc(Br)cn3c2Cc2ccccc2C(F)(F)F)cc1 | inactive
9 | COCCNC(=O)C1(C)CCCN(Cc2cccc(F)c2)C1 (stereo not drawn) | inactive
10 | O=C(Nc1ccc(Cl)cc1)c1csc([C@@H]2O[C@H](CO)[C@H](O)[C@H](O)[C@H]2O)n1 | inactive
11 | COc1nc(-c2ccc(Cl)cc2)ccc1-c1noc(-c2cccs2)n1 | 14.1 µM (active)
12 | Cc1ccc([C@H]2N[C@]3(CCCN(CC4CCCCC4)C3=O)[C@H]3C(=O)N(Cc4ccccc4)C(=O)[C@@H]23)cc1 | inactive
13 | Cc1ccc(-c2nc3ccccn3c2Nc2ccc(F)cc2)o1 | inactive
14 | CCCNC(=O)C1(C)CCCN(Cc2cccc(C(F)(F)F)c2)C1 (stereo not drawn) | inactive
15 | COc1cccc(CN2CCC(C(=O)NC(c3ccc4c(c3)OCO4)c3ccccn3)CC2)c1 (stereo not drawn) | inactive
16 | O=C(Nc1ccccc1)c1ccc(NC(=O)c2cccs2)cc1 | inactive
17 | O=C(c1ccc(C(F)(F)F)cc1)N1CCC(=O)N([C@H](COCc2ccccc2)Cc2ccccc2)CC1 | inactive
18 | Fc1ccc2[nH]c3c(N4CCN(Cc5ccc6c(c5)OCO6)CC4)ncnc3c2c1 | inactive
19 | CC(=O)N1Cc2cc(C(=O)NCc3cccc(F)c3)nc(-c3cccc(C4=CCCCC4)c3)c2[C@H]1CCO | inactive
20 | CCN(CC(=O)Nc1ccccc1OC)C(=O)Cn1cnc2ccccc2c1=O | inactive
21 | Cc1cc2nn(-c3ccc(Cl)cc3)nc2cc1NC(=O)C(C)C | inactive
22 | COc1ccccc1CNC(=O)c1cc(-c2cc(Cl)ccc2C)n[nH]1 | inactive
23 | COc1ccc(C(=O)Nc2nc(-c3ccc(S(=O)(=O)N4CCOCC4)cc3)cs2)cc1 | inactive
24 | COC(=O)Cn1c(=NC(=O)c2cc(OC)c(OC)c(OC)c2)sc2cc(OC)ccc21 | 2.82 µM (active)
25 | O=C(Nc1cc(Br)ccc1F)c1nc[nH]c1C(=O)NCc1ccccc1 | inactive

Row | Compound | Potency
26 | NC(=O)c1c(Nc2nc3c(F)cccc3s2)sc2c1CCCC2 | inactive
27 | COc1ccc(CCN(Cc2cc3cccc(C)c3[nH]c2=O)C(=O)N2CCCC2)cc1OC | inactive
28 | O=C(NCc1ccc(Cl)cc1)c1cc2c(nc3sccn32)s1 | 31.6 µM (active)
29 | COc1cccc(-c2nc3nc(C)cc(C)n3c2NC2CCCCC2)c1 | inactive
30 | CCS(=O)(=O)Nc1cccc(-c2cc(-c3ccccc3)c3cc(C)ccc3n2)c1 | 31.6 µM (active)
31 | CCC(C)n1[nH]c(=O)c2c(C)cc(C)nc21 (stereo not drawn) | inactive
32 | COc1ccccc1N1CCN(CCCCOc2ccc(F)cc2)CC1 | inactive
33 | CCN(CC)C(=O)C1=C(C)N(Cc2ccc(C(C)(C)C)cc2)C(=O)C(CC(=O)NCc2cccc3ccccc23)C1 (stereo not drawn) | inactive
34 | CC1(C(=O)Nc2ccccc2Br)CCN1C(=O)CC1CC1 (stereo not drawn) | inactive
35 | CCOc1ccc(NC(=O)N(CCC(C)C)C(C)c2ccco2)cc1 (stereo not drawn) | 28.2 µM (active)
36 | Cc1cc(C)cc(C(=O)NCCN2CCOCC2)c1 | inactive
37 | O=S(=O)(c1ccc(Br)cc1)c1nnn2c1nc(NC1CCCCCC1)c1sccc12 | inactive
38 | Cc1cccc(C)c1Cn1c(C)c(C(=O)NCc2cccc(Cl)c2)sc1=O | inactive
39 | Cc1cc(C)c(S(=O)(=O)NN=C2c3ccccc3[C@H]3Cc4csc[n+]4[C@@H]23)c(C)c1 | inactive
40 | O=C(Cc1ccc(Cl)cc1)Nc1ccc2nn(-c3ccc(Cl)cc3)nc2c1 | inactive
41 | COc1ccccc1/C=C/c1nc(C#N)c(NC(C)c2ccccc2)o1 (stereo not drawn) | inactive
42 | CCOCCCNC(=O)c1cc2c(=O)n3ccccc3nc2s1 | inactive
43 | CCCCc1nc2ccc(F)cc2cc1C | inactive
44 | CCOC(=O)c1cc(C(C)C)sc1NC(=O)COC(=O)c1nccnc1N | 20 µM (active)
45 | COc1cccc(C(=O)Nc2ccc3oc(-c4ccc5ccccc5c4)nc3c2)c1 | inactive
46 | COCC(C)NC(=O)c1ccc(-n2nc(C(F)(F)F)cc2-c2cccs2)cc1 (stereo not drawn) | inactive
47 | O=C(Nc1cccc(-c2nnc(-c3ccccc3)o2)c1)C1CCCO1 (stereo not drawn) | inactive
48 | CC(=O)Oc1ccc(NC(=O)CCC2CCCCC2)c(C(=O)O)c1 | 22.4 µM (active)
49 | O=C(c1cc(-c2ccco2)nc2ccccc12)N(Cc1nnc(-c2ccc(Cl)cc2)o1)C1CC1 | 28.2 µM (active)
50 | O=C(Cn1c(=O)n(Cc2ccccc2)c(=O)c2sc3ccccc3c21)Nc1ccccc1F | 28.2 µM (active)

Row | Compound | Potency
51 | COc1ccc(CSc2nnnn2-c2ccc(C(=O)O)cc2)cc1 | inactive
52 | CC(CN1CCOCC1)OC(=O)c1ccc(Cl)cc1Cl (stereo not drawn) | inactive
53 | CCc1ccc(-c2cc(C(=O)NN3CCN(C)CC3)c3ccccc3n2)cc1 | 31.6 µM (active)
54 | CCOC(=O)N1CCC(NC(=O)Cc2cn(C)c3ccccc23)CC1 | inactive
55 | CN(Cc1ccccc1)c1ccc(/C=C/c2ccnc3ccccc23)cc1 | inactive
56 | CS(=O)c1ccc(/C=C2\C=Cc3ccccc32)cc1 (stereo not drawn) | inactive
57 | COC(=O)c1[nH]c2ccccc2c1NC(=O)CN1CCCc2ccccc21 | inactive
58 | O=C(COc1ncnc2ccccc12)NC(=O)NCc1ccccc1 | inactive
59 | Cc1cc(C)n2c(Nc3c(C)cccc3C)c(CCc3ccccc3)nc2n1 | inactive
60 | CN(N)c1nc(N2CCCC2)nc(N2CCCC2)n1 | 31.6 µM (active)
61 | OC(c1ccccc1)c1nc(-c2cnc3ccccc3c2)cs1 (stereo not drawn) | inactive
62 | CCCCC(=O)N(C)c1c(CC)nc2c(OCc3ccc(S(C)(=O)=O)cc3)cccn12 | inactive
63 | COC(=O)[C@]12CCCCC=C1N(Cc1cccc3ccccc13)C(=O)[C@H](CC(=O)N1CCOCC1)C2 | inactive
64 | CCOC(=O)CSc1nnc(CNC(=O)c2cccs2)n1-c1ccccc1 | 10 µM (active)
65 | CCOC(=O)c1cc2cc(OC)ccc2n1C1CCN(C)CC1 | inactive
66 | CC(C)C(=O)N1CCN(c2nc(-c3ccccc3)c3c(c2C#N)CC(C)(C)OC3)CC1 | 28.2 µM (active)
67 | Cc1cccc(Cn2c(=O)n(CCC(=O)NCCc3ccc(Cl)cc3)c(=O)c3sccc32)c1 | inactive
68 | COc1ccc(CC(N)c2csc(NC(=O)NC(c3ccccc3)c3ccccc3)n2)cc1 (stereo not drawn) | inactive
69 | COc1cccc(NC(=O)C2(C)CCN2C(=O)CCC2CCCC2)c1 (stereo not drawn) | inactive
70 | c1ccc(-c2ccc3c(c2)NC(C2Nc4cc(-c5ccccc5)ccc4O2)O3)cc1 (stereo not drawn) | inactive
71 | OC[C@H]1O[C@@H](c2nc(-c3nc(-c4ccc(F)cc4)no3)cs2)[C@H](O)[C@@H](O)[C@H]1O | inactive
72 | O=C(Nc1cccc(-c2nc3ncccc3o2)c1)c1ccco1 | inactive
73 | CC1(c2ccccc2)CC(C)(C)N(C(=O)c2cc([N+](=O)[O-])cc([N+](=O)[O-])c2)c2ccccc21 (stereo not drawn) | inactive
74 | O=C(CSc1ccccc1)Nc1cccc(S(=O)(=O)N2CCOCC2)c1 | inactive
75 | COc1cc2nc(N3CCCN(C)CC3)nc(NC3CC3)c2cc1OC | inactive

Row | Compound | Potency
76 | CC(=O)OC[C@@H]1CN(Cc2ccccc2)C[C@H](n2cnc3c(NCc4ccco4)ncnc32)O1 | inactive
77 | CC(=O)N1Cc2cc(C(=O)NCc3cccc(F)c3)nc(-c3cccc(C4=CCCC4)c3)c2[C@H]1CCO | inactive
78 | COc1ccc(CCCNC(=O)C2Cc3c(-c4cccc(C(N)=O)c4)ccnc3O2)cc1 (stereo not drawn) | inactive
79 | CC(=O)Oc1ccc(-c2nc3c(C)cccc3c(=O)o2)cc1 | inactive
80 | O=C1NCC(Nc2ccccc2)C(=O)N1 (stereo not drawn) | 12.6 µM (active)
81 | COC(=O)C[C@@H]1C=C[C@@H](NC(=O)c2ccc3c(c2)OCO3)[C@@H](CO)O1 | inactive
82 | COc1ccc(-c2cc3ccc(OCc4nn[nH]n4)cc3oc2=O)cc1 | inactive
83 | COc1ccc(-c2cc(-c3ccc(F)cc3)nc3c2COc2ccccc2-3)cc1 | inactive
84 | Cc1cc(N2CCN(S(=O)(=O)c3ccc(C)c(C)c3)CC2)c2ccccc2n1 | inactive
85 | CCCC(=O)Nc1ccc2oc(-c3ccc(O)c(Br)c3)nc2c1 | inactive
86 | CCOC(=O)C1Cn2c(nc3c(c2=O)C(C)(CC)Cc2ccccc2-3)S1 (stereo not drawn) | 28.2 µM (active)
87 | CC(=O)Nc1cc(-c2cccc(CO)c2)cn2c(-c3cccc(C(F)(F)F)c3)cnc12 | inactive
88 | CN(O)C(=S)c1ccccc1 | 11.2 µM (active)
89 | COc1ccc(C2CC(c3cccs3)=NN2C(=O)COC(=O)c2cc3ccccc3cc2O)cc1OC (stereo not drawn) | inactive
90 | CCCOC(=O)Cc1c(O)c2ccccc2[nH]c1=O | 25.1 µM (active)
91 | CCC(=O)Nc1ccc(C)cc1-c1nc2ccccc2n(Cc2ccccc2)c1=O | inactive
92 | CCOc1ccc(CC(=O)NC2CCN(Cc3ccccc3)CC2)cc1 | inactive
93 | NCCCCC(C(=O)O)N(C(=O)OCc1ccccc1)C(=O)OCc1ccccc1 (stereo not drawn) | inactive
94 | Cc1cccc(C)c1NC(=O)C(c1ccc(C(F)(F)F)cc1)n1c(=O)c(-c2ccco2)nc2ccccc21 (stereo not drawn) | inactive
95 | COc1ccc(C2Nc3ccc(NC(=O)COC(C)=O)cc3C(=O)N2Cc2ccccc2)cc1COc1ccc(NC(C)=O)cc1 (stereo not drawn) | inactive
96 | COCc1cccc(-c2csc(C(O)c3ccc(F)cc3)n2)c1 (stereo not drawn) | inactive
97 | CCc1cc(=O)oc2cc(C)cc(OCC(=O)N3CCC[C@@H]3C(=O)O)c12 | inactive
98 | O=C(COc1coc(CN2CCN(c3ccccc3F)CC2)cc1=O)N1CCc2ccccc21 | inactive
